According to PubChem BioAssay (NCATS):
Inconclusive results are not listed. Calls of active or inactive are those of the source. Calls follow the shape of the dose curve; as a rule, active = well fitted curve in the direction sought with a large enough effect; inconclusive = small, poorly fitted or top-dose-only effect, or another doubt; inactive = no such curve, though single readings can be large; an effect the other way counts as inactive or inconclusive.

Assays:
[1] = HPAF-II 18hr Apoptosis Induction qHTS against the NCATS CANVASS Library (AID 1347360)
Text: Natural products and their derivatives continue to be wellsprings of nascent therapeutic potential. However, many laboratories have limited resources for biological evaluation, leaving their previously isolated or synthesized compounds largely or completely untested. To address this issue, the Canvass library of natural products was assembled (https://tripod.nih.gov/canvass), in collaboration with academic and industry researchers, for quantitative high-throughput screening (qHTS) across a diverse set of cell-based and biochemical assays. The pure (>85% purity by liquid chromatography/mass spectrometry [LC/MS]) Canvass library of 346 natural products were submitted by 45 academic laboratories and companies around the world. […] The library was formatted into 1536-well plates and evaluated in 50 qHTS (in an 11-pnt concentration series) bioassays with broad scope of disease-relevant mechanisms. The resulting data set from 50 different assays was then systematically analyzed to identify overall trends and specific natural products with interesting biological activities. […] The luminescence is proportional to the amount of caspase activity in the assay reaction. […]
Cancer Cell Apoptosis Assay 1. […] Luminescence signal was acquired via the ViewLux plate reader (PerkinElmer) using a clear filter, 20 second exposure and 2x binning settings.

[2] = HEK293 12hr Apoptosis Induction qHTS against the NCATS CANVASS Library (AID 1347361)
In short: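 HEK293 cells (500/well) were exposed to an 11-point qHTS concentration series for 12 hours at 37 degrees C. Caspase-3/7 activity was then read by DEVD-substrate luciferase luminescence after 15 min at room temperature.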

[3] = test system: NAD(P)H diaphorase (Clostridium kluyveri); experiment: Diaphorse counterscreen qHTS: Assay Interference Panel against the NCATS CANVASS Library (AID 1347362)
In short: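 Clostridium kluyveri diaphorase in PBS with 0.01% Tween-20 was preincubated 15 min at room temperature in the dark with compounds (11-point series). Resorufin fluorescence (ex 525/20, em 598/25) was read 5 min after adding resazurin/NADH.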

[4] = target: Luciferin 4-monooxygenase (Photinus pyralis) (UniProt P08659); experiment: Firefly luciferase counterscreen qHTS: Assay Interference Panel against the NCATS CANVASS Library (AID 1347363); also: series mostly up to about 57 µM
Chain of Luciferin 4-monooxygenase (Photinus pyralis) (P08659 whole entry, looked up): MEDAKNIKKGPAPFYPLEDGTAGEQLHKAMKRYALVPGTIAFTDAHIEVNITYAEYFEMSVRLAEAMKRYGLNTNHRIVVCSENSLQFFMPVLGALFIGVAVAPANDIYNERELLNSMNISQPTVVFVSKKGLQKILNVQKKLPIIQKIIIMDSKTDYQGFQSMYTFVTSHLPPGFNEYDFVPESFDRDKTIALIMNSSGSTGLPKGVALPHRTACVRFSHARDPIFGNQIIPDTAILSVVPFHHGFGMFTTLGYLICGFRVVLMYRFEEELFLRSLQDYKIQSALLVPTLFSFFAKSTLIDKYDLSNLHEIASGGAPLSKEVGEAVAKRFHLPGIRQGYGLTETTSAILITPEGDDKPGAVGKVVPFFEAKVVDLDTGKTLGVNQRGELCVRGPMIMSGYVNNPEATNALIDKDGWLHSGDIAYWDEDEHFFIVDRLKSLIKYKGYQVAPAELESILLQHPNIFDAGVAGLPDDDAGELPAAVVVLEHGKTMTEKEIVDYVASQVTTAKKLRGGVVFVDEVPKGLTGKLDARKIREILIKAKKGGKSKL
In short: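 Purified P. pyralis luciferase was added to compounds (11-point series) preincubated 15 min at room temperature with substrate containing 0.013 mM D-luciferin and 0.013 mM ATP; luminescence was read after 5 min.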

[5] = KB-8-5-11 Cancer Cell Toxicity qHTS against the NCATS CANVASS Library (AID 1347364); also: series mostly up to about 46 µM; nearly all actives have a fitted effect of over 75% in size
In short: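 Viability read as CellTiter-Glo luminescence after 72 h at 37 °C, 5% CO2. 11-point compound series on 500 KB-8-5-11 cells/well in DMEM/10% FBS. Follow-up plating included 1 uM tariquidar in the medium.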

[6] = KB-3-1 Cancer Cell Toxicity qHTS against the NCATS CANVASS Library (AID 1347366); settings: outcome: dose series up to 46.1 µM; also: nearly all actives have a fitted effect of over 75% in size
Text: Natural products and their derivatives continue to be wellsprings of nascent therapeutic potential. However, many laboratories have limited resources for biological evaluation, leaving their previously isolated or synthesized compounds largely or completely untested. To address this issue, the Canvass library of natural products was assembled (https://tripod.nih.gov/canvass), in collaboration with academic and industry researchers, for quantitative high-throughput screening (qHTS) across a diverse set of cell-based and biochemical assays. The pure (>85% purity by liquid chromatography/mass spectrometry [LC/MS]) Canvass library of 346 natural products were submitted by 45 academic laboratories and companies around the world. We collected pure natural products to circumvent deconvolution and structure elucidation due to time and resource limitations. The library was formatted into 1536-well plates and evaluated in 50 qHTS (in an 11-pnt concentration series) bioassays with broad scope of disease-relevant mechanisms. The resulting data set from 50 different assays was then systematically analyzed to identify overall trends and specific natural products with interesting biological activities. […]
Cancer Cell Toxicity qHTS protocol 1. […] Luminescence signal was acquired via the ViewLux plate reader (PerkinElmer) using a clear emission filter, 1 sec exposure, and 1x binning settings.

[7] = qHTS for ATAD5 Agonist screened against the NCATS CANVASS Library (AID 1347367);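 also: luciferase reporter driven by ATAD5 which rises upon DNA damage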
In short: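 Luciferase reporter under ATAD5 control, stably integrated in HEK293T cells (2000/well). Compounds (11 points) incubated 16 h at 37C; viability read first by CellTiter-Fluor, then luminescence reporting ATAD5 activation. MMS positive control.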

[8] = G06 Cancer Cell Toxicity qHTS against the NCATS CANVASS Library (AID 1347368); also: series mostly up to about 46 µM; nearly all actives have a fitted effect of over 60% in size
In short: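 Viability measured by CellTiterGlo ATP luminescence after 72 hr at 37C, 5% CO2. Canine G06 glioma cells plated at 500/well. Compounds tested as 11-point qHTS titrations.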

[9] = MCF7 Cancer Cell Toxicity qHTS against the NCATS CANVASS Library (AID 1347369); also: series mostly up to about 46 µM
In short: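 MCF7 cells (500/well) were exposed 72 h at 37 °C to compounds in an 11-point series. Viability was read as ATP content by CellTiterGlo luminescence.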

[10] = SDT Cancer Cell Toxicity qHTS against the NCATS CANVASS Library (AID 1347365);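 also: SDT canine glioma cells 500 per well in 1536 well plates; series mostly up to about 46 µM; nearly all actives have a fitted effect of over 60% in size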
In short: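 Cytotoxicity taken from CellTiterGlo ATP luminescence after 72 hr at 37C, 5% CO2. Canine glioma line SDT, 500 cells/well, treated at 11 concentrations; bortezomib dose series as control.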

Measured: outcome

NCCc1c[nH]c2ccccc12
not listed: [10]
inactive: all other assays above

NCCc1c[nH]c2ccc(O)cc12
not listed: [3]
inactive: all other assays above
